{"source": "the supplement of paper PMC6658780", "note": "Structures can show the parent of a compound that is named as a salt. ± gives the standard deviation of the averaged measurements."}
{"system": "Klebsiella pneumoniae KPC-119", "experiment": "percent growth inhibition of drug alone vs DMSO control; higher = more growth inhibition", "conditions": "antibiotic (0.125x MIC): none (0.1% DMSO); 7 µM", "units": {"percent growth inhibition of drug alone": "%"}}
{"compound": "CN1CCN(c2c(F)cc3c(=O)c(C(=O)O)cn4c3c2SCC4)CC1", "note": "[Rufloxacin]", "percent growth inhibition of drug alone": "14.6 ± 2.5"}
{"compound": "C[C@@H]1CN(c2c(F)c(N)c3c(=O)c(C(=O)O)cn(C4CC4)c3c2F)C[C@H](C)N1", "note": "[Sparfloxacin]", "percent growth inhibition of drug alone": "33.5 ± 3.3"}
{"compound": "CO/N=C(\\C(=O)N[C@@H]1C(=O)N2C(C(=O)O)=C(C[N+]3(C)CCCC3)CS[C@H]12)c1csc(N)n1", "note": "[Cefepime hydrochloride]", "percent growth inhibition of drug alone": "3.95 ± 2.2"}
{"compound": "CC1CCc2cc(F)cc3c(=O)c(C(=O)O)cn1c23", "note": "(configuration not stated) [Flumequine]", "percent growth inhibition of drug alone": "15.15 ± 0.074"}
{"compound": "Nc1nc(/C(=C/CC(=O)O)C(=O)N[C@@H]2C(=O)N3C(C(=O)O)=CCS[C@H]23)cs1", "note": "[Ceftibuten]", "percent growth inhibition of drug alone": "38.6 ± 4.3"}
{"compound": "CN(C)CCCN1c2ccccc2Sc2ccc(Cl)cc21", "note": "[Chlorpromazine hydrochloride]", "percent growth inhibition of drug alone": "-3.83 ± 2.6"}
{"compound": "NCC[C@H](O)C(=O)N[C@@H]1C[C@H](N)[C@@H](O[C@H]2O[C@H](CN)[C@@H](O)[C@H](O)[C@H]2O)[C@H](O)[C@H]1O[C@H]1O[C@H](CO)[C@@H](O)[C@H](N)[C@H]1O", "note": "[Amikacin hydrate]", "percent growth inhibition of drug alone": "3.37 ± 0.38"}
{"compound": "CCn1cc(C(=O)O)c(=O)c2cc(F)c(N3CCNCC3)nc21", "note": "[Enoxacin]", "percent growth inhibition of drug alone": "1.76 ± 1.6"}
{"compound": "CN(C(=O)CN(CCO)CC(=O)N(C)C(C)(C)Cc1ccccc1)C(C)(C)Cc1ccccc1", "note": "[Oxethazaine]", "percent growth inhibition of drug alone": "-4 ± 0.52"}
{"compound": "C[C@H]1c2cccc(O)c2C(=O)C2=C(O)[C@]3(O)C(=O)C(C(N)=O)=C(O)[C@@H](N(C)C)[C@@H]3[C@@H](O)[C@@H]21", "note": "[Doxycycline hydrochloride]", "percent growth inhibition of drug alone": "15.8 ± 3"}
{"compound": "COc1cc(C)nc(-n2nc(C)cc2OC)n1", "note": "[Epirizole]", "percent growth inhibition of drug alone": "-1.76 ± 0.66"}
{"compound": "C=CC1=C(C(=O)O)N2C(=O)[C@@H](NC(=O)/C(=N\\OCC(=O)O)c3csc(N)n3)[C@H]2SC1", "note": "[Cefixime]", "percent growth inhibition of drug alone": "9.48 ± 2.4"}
{"compound": "CC1COc2c(N3CCN(C)CC3)c(F)cc3c(=O)c(C(=O)O)cn1c23", "note": "(configuration not stated) [Ofloxacin]", "percent growth inhibition of drug alone": "47.1 ± 5"}
{"compound": "COC(=O)N/N=C/c1c[n+]([O-])c2ccccc2[n+]1[O-]", "note": "[Carbadox]", "percent growth inhibition of drug alone": "1.29 ± 2"}
{"system": "Klebsiella pneumoniae KPC-119", "experiment": "percent growth inhibition of drug alone vs DMSO control; higher = more growth inhibition", "conditions": "antibiotic (0.125x MIC): none (0.1% DMSO); 20 µM", "units": {"percent growth inhibition of drug alone": "%"}}
{"compound": "CN1CCN(c2c(F)cc3c(=O)c(C(=O)O)cn4c3c2SCC4)CC1", "note": "[Rufloxacin]", "percent growth inhibition of drug alone": "83.22 ± 0.72"}
{"compound": "C[C@@H]1CN(c2c(F)c(N)c3c(=O)c(C(=O)O)cn(C4CC4)c3c2F)C[C@H](C)N1", "note": "[Sparfloxacin]", "percent growth inhibition of drug alone": "99.04 ± 0.49"}
{"compound": "CC1CCc2cc(F)cc3c(=O)c(C(=O)O)cn1c23", "note": "(configuration not stated) [Flumequine]", "percent growth inhibition of drug alone": "65.7 ± 2.7"}
{"compound": "CN(C)CCCN1c2ccccc2Sc2ccc(Cl)cc21", "note": "[Chlorpromazine hydrochloride]", "percent growth inhibition of drug alone": "-3.58 ± 1.3"}
{"compound": "NCC[C@H](O)C(=O)N[C@@H]1C[C@H](N)[C@@H](O[C@H]2O[C@H](CN)[C@@H](O)[C@H](O)[C@H]2O)[C@H](O)[C@H]1O[C@H]1O[C@H](CO)[C@@H](O)[C@H](N)[C@H]1O", "note": "[Amikacin hydrate]", "percent growth inhibition of drug alone": "39.8 ± 0.7"}
{"compound": "CCn1cc(C(=O)O)c(=O)c2cc(F)c(N3CCNCC3)nc21", "note": "[Enoxacin]", "percent growth inhibition of drug alone": "25.2 ± 4"}
{"compound": "CN(C(=O)CN(CCO)CC(=O)N(C)C(C)(C)Cc1ccccc1)C(C)(C)Cc1ccccc1", "note": "[Oxethazaine]", "percent growth inhibition of drug alone": "-5.74 ± 4.4"}
{"compound": "C[C@H]1c2cccc(O)c2C(=O)C2=C(O)[C@]3(O)C(=O)C(C(N)=O)=C(O)[C@@H](N(C)C)[C@@H]3[C@@H](O)[C@@H]21", "note": "[Doxycycline hydrochloride]", "percent growth inhibition of drug alone": "35.7 ± 5.2"}
{"compound": "COc1cc(C)nc(-n2nc(C)cc2OC)n1", "note": "[Epirizole]", "percent growth inhibition of drug alone": "-0.885 ± 4.3"}
{"compound": "C=CC1=C(C(=O)O)N2C(=O)[C@@H](NC(=O)/C(=N\\OCC(=O)O)c3csc(N)n3)[C@H]2SC1", "note": "[Cefixime]", "percent growth inhibition of drug alone": "44.3 ± 4.2"}
{"compound": "CCCCC(CC)CNC(=N)NC(=N)NCCCCCCNC(=N)NC(=N)NCC(CC)CCCC", "note": "(configuration not stated) [Alexidine dihydrochloride]", "percent growth inhibition of drug alone": "99.76 ± 0.25"}
{"compound": "CC1COc2c(N3CCN(C)CC3)c(F)cc3c(=O)c(C(=O)O)cn1c23", "note": "(configuration not stated) [Ofloxacin]", "percent growth inhibition of drug alone": "97.47 ± 0.25"}
{"compound": "COC(=O)N/N=C/c1c[n+]([O-])c2ccccc2[n+]1[O-]", "note": "[Carbadox]", "percent growth inhibition of drug alone": "11 ± 1.9"}
